Measured values published in PubChem BioAssay AID624297 (National Center for Advancing Translational Sciences (NCATS), 2012).
Screen size: about 340,000 compounds; about 6,200 (1.8%) were called active. About 10% were inconclusive and are not listed. Calls come from the whole dose curve; as a rule, active = well fitted activation curve with a large enough effect; inconclusive = small, poorly fitted or top-dose-only effect; inactive = no such curve, though single readings can be large or run the other way. The full list was thinned out, with actives kept by preference.

Assay: A quantitative high throughput screen for small molecules that induce DNA re-replication in SW480 colon adenocarcinoma cells. For re-replication activation: % of control where 0% means no effect. Note: nearly all actives have a fitted effect of over 55% in size.
Conditions: Hoechst DNA content imaging, 48 h; series mostly up to 46.1 µM; re-replication activation: at the top concentration
Method in brief: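 Compounds, transferred as 23 nL by pin tool, were incubated with cells for 48 hr; DNA content per nucleus was then quantified by Hoechst staining and fluorescence plate imaging.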
Potency is the fitted concentration of half-maximal effect.

re-replication activation, inactive:
CC(=O)NC(CC(=O)Nc1ccc(S(=O)(=O)N2CCOCC2)cc1)c1ccccc1 (centres undefined) -3.64%, Nc1nnc2c(C(F)(F)F)nc3ccccc3n12 6.87%, COc1ccc(C2CC(c3cccs3)=NN2C(=O)CCC(=O)O)cc1OC (centres undefined) 8.15%, CC(C)N(C(=O)[C@H]1C[C@H](CC(=O)NCCC2=CCCCC2)C(=O)N2CCc3c([nH]c4cc(CCC(=O)N(C)C)ccc34)[C@]12C)C(C)C 1.7%, COc1ccc(CC(=O)N[C@@H]2c3cc(OC)c(OC)cc3C[C@H]2OCc2ccccc2)cc1 4.24%, O=[N+]([O-])c1ccc(Sc2n[nH]c(-c3ccco3)n2)nc1 -5.13%, N#CCc1c[nH]c2ccc([N+](=O)[O-])cc12 -4.91%, COc1cc2[nH]c(=O)n(Cc3ccc(C(=O)NC4CCN(Cc5ccccc5)CC4)cc3)c(=O)c2cc1OC 0.862%, O=C(CNC(=O)c1cccnc1)N/N=C/c1cccnc1 -5.33%, CC(NC(=O)COC(=O)c1ccc2ccccc2n1)c1ccccc1 (centres undefined) -3.09%, COc1ccccc1N1CCN(C(=O)c2ccc(Cl)c(S(=O)(=O)N3CCCC3)c2)CC1 3.04%, O=C(/C=C/c1ccc(N2CCOCC2)cc1)c1ccccc1 -2.13%, Nc1nonc1-n1nnc(C(=O)N/N=C/c2ccccc2O)c1CN1CCCC1 -5.57%, Cc1ccc(C(=O)O)c(NC=O)c1OCc1ccccc1 -4.14%, O=C(NOCc1ccccc1)c1cccc([N+](=O)[O-])c1 -38.1%, COc1ccc(C(=O)N2CC3(C)CC2CC(C)(C)C3)cc1OC (centres undefined) 27.6%, COc1ccccc1CC(=O)Nc1ccc(F)cc1F 15.1%, CC(C)(C)C(=O)Nc1cccc(-c2ccc[nH]2)n1 -4.35%, C=CCSc1nc(Cc2ccc(Cl)cc2)nc2ccccc12 0.994%, NC(CSC1(c2ccccc2)c2ccccc2-c2ccccc21)C(=O)O (centres undefined) -2.84%, Cc1cccc(NC(=O)c2cc([N+](=O)[O-])ccc2N2CCN(C)CC2)c1 0.478%, O=C(N/N=C/c1c[nH]c2ccccc12)c1ccccc1O -1.5%, NS(=O)(=O)c1cccc(NC(=O)COC(=O)c2cc([N+](=O)[O-])ccc2N2CCCC2)c1 -5.61%, O=C(Cc1ccc(Cl)cc1)NC1CCS(=O)(=O)C1 (centres undefined) -9.59%, CCN(CC)S(=O)(=O)c1ccc(N2CCOCC2)c(NC(=O)c2ccc(=O)n(C)n2)c1 -15.4%, CC(OC(=O)c1ccc([N+](=O)[O-])cc1)C(=O)NCC1CCCCC1 (centres undefined) -0.927%, CCCNC(=O)c1onc(CSc2ccc(F)cc2)c1C(=O)NC(C)C -5.91%, COc1ccc(/C=C(\NC(=O)c2ccc(OC)c(OC)c2)C(=O)NCCc2c[nH]c3ccccc23)cc1 -1.59%, O=C(CCNC(=O)c1ccccc1)Nc1nc2ccccc2s1 4.07%, CCc1c(Nc2ccccc2C)nc(N)[nH]c1=O -0.657%, O=C(Nc1ccc2c(c1)OCO2)C1CC1(Cl)Cl (centres undefined) -4.89%, COc1cc(NC(=O)COC(=O)c2ccc([N+](=O)[O-])s2)cc(OC)c1OC -3.57%, C#CCOCCOCCOCCNc1nc(N2CCN(C(=O)Cn3cc(CCO)nn3)CC2)nc(N2CCN(C(=O)[C@H](CCCCN)n3cc(CCCC)nn3)CC2)n1 7.81% [at 9.22 µM], COc1ccc(C(=O)O)cc1S(=O)(=O)NC1CCN(Cc2ccccc2)CC1 -1.41%, Cc1cc(NC(=O)CN2C(=O)NC(CC(C)C)C2=O)no1 (centres undefined) -8.09%, COC(=O)C1=C(C)N(C)C(=S)NC1c1ccccc1 (centres undefined) 4.94%, Nc1ccc2c(c1)C(O)c1ccc(Cl)cc1-2 (centres undefined) 21.7%, CCNC(=S)N1CCN(S(=O)(=O)c2ccc(Cl)s2)CC1 6.77%, COc1ccccc1-c1cc(C(=O)NCCCn2ccnc2)no1 -8.25%, CC(=O)c1c(OCC(=O)N(C)C2CCCCC2)ccc2c(C)cc(=O)oc12 -0.36%, COCCN(CCOC)S(=O)(=O)c1ccc(/C(O)=C(\C#N)c2nc3ccccc3[nH]2)cc1 2.9%, S=c1[nH]nc(-c2cccs2)n1/N=C/c1cccs1 -91%, O=S1(=O)CSCS(=O)(=O)C1 -1.95%, CCOc1cccc(SCc2noc(C(=O)NC(C)C)c2C(=O)O)c1 -7.12%, COc1ccc(CN2C(CC(=O)Nc3cccnc3)c3ccc(C(F)(F)F)cc3S2(=O)=O)cc1 (centres undefined) -6.2% [at 9.22 µM], CCOc1ccc(-n2c(SCC(=O)OC)nc3sc4c(c3c2=O)CCN(C)C4)cc1 -10.5%, Cc1cc(C(=O)N/N=C/c2cc([N+](=O)[O-])cc(C)c2O)n[nH]1 14.2%, CC(=O)c1ccc(NC(=O)C(C)OC(=O)c2ccc(NS(=O)(=O)c3ccc4[nH]c(=O)[nH]c4c3)cc2)cc1 (centres undefined) -46%, NC(=O)C1(Nc2ccc(-c3ccccc3)cc2)CCCC1 3.19%, N#CC(Cc1cc2ccccc2n1S(=O)(=O)c1ccccc1)OCc1ccccc1 (centres undefined) 15.5%, Cc1ccc(SCC(=O)N2CCN(c3ccc(F)cc3)CC2)cc1 2.77% [at 1.84 µM], COc1ccc(/C=C2\CCc3ccccc3C2=O)c(OC)c1OC 3.39%, CCOc1ccc2nc(NC(=O)c3cc([N+](=O)[O-])ccc3N3CCOCC3)sc2c1 0.212%, O=C(NCCCN1CCOCC1)c1cn(-c2ccccc2)nc1-c1ccc(F)cc1 -5.03%, O=C(N/N=C/c1cccc(O)c1)c1cc2c(ccc3ccccc32)o1 7.96%, Cc1noc(C)c1C(=O)NCCc1ccc(S(N)(=O)=O)cc1 -15.5%, Cc1csc(=O)n1CC(=O)Nc1ccc(S(C)(=O)=O)cc1 -2.89%, CCOc1ccc(C2C(C(=O)NC)=C(C)Nc3nc4ccccc4n32)cc1OC (centres undefined) -12.1%, CSCCC(NC(=O)c1ccccc1)C(=O)N1CCN(Cc2ccc(Cl)cc2)CC1 (centres undefined) -284%, Cc1ccccc1OC/C(O)=C(\C#N)c1nc2ccccc2[nH]1 10.2%, CN(C(=O)c1cccc(NC(=O)Cc2cccc(NC(=O)C3CCCN(C(=O)C4CC4)C3)c2)c1)C1CCC1 (centres undefined) 3.52% [at 9.22 µM], CC(C)Cc1nnc(N)s1 -5.57%, CSc1ncccc1C(=O)NCC(c1ccco1)N1CCCCC1 (centres undefined) 0.306%, COc1ccc2oc(=O)cc(-c3cc4ccccc4o3)c2c1 28.5%, Cn1c(=O)[nH]c2c(c(C(=O)O)nn2C)c1=O -4.09%, O=C1c2ccccc2C(=O)N1Cc1cc(-c2ccccc2Cl)no1 -7.3%, CN(CC(=O)NCCc1ccc(S(N)(=O)=O)cc1)CC(=O)Nc1ccc(Cl)cc1 -4.05%, O=C(Nc1cccc(Cl)c1N1CCOCC1)c1cccnc1 -21.8%, COc1ccccc1-c1sc2ccccc2c1C#CC1(O)CCCCC1 4.55%, Cc1cccc(N2O[C@H]3C=CC2CCCC3)n1 0.356%, CN1CCC(N(C)C(=O)c2ccc(Cl)c(S(=O)(=O)Nc3ccc(Cl)cc3)c2)CC1 -14.4%, CCCCN1CC(CO)Oc2cccc(F)c2S1(=O)=O (centres undefined) -13%, Cc1ccc(C)c(S(=O)(=O)N(C)c2ccc(OC(=O)C3CCN(C(=O)c4ccc(F)cc4)CC3)cc2)c1 -1.93%, COc1cccc(C2CC(c3cccs3)=NN2C(=O)CSC2=NCCS2)c1OC (centres undefined) 20%, CCOc1ccc(S(=O)(=O)NCCSc2ccccc2)cc1 -0.257%, CN1CCN(C(=O)c2ccc(-c3ccc(Br)cc3)o2)CC1 2.36%, N#Cc1cccc(NC(=O)COC(=O)c2ccccc2C(=O)c2ccc(Cl)c([N+](=O)[O-])c2)c1 17.9%, Nc1nc(-c2ccccc2)cc(-c2ccccc2)n1 -20.8%, COc1ccc(NS(=O)(=O)c2cc(NC(=O)c3ccc(S(=O)(=O)N(C)C)cc3)ccc2N2CCOCC2)cc1 4.03%, O=C(CN1C(=O)NC(Cc2c[nH]c3ccccc23)C1=O)Nc1ccccc1C(F)(F)F (centres undefined) -21.5%

Potency, active:
CC(=O)Nc1ccc(Nc2nc3c(S(=O)(=O)c4ccc(C)c(C)c4)nnn3c3ccccc23)cc1 18.4 µM, CN(C)c1ccc(Nc2c3c4c(cccc4n(C)c2=O)C(=O)c2ccccc2-3)cc1 7.31 µM, C=CCn1c(SCc2c(C)noc2C)nc2sc3c(c2c1=O)CCC(C)C3 (centres undefined) 9.2 µM, c1ccc(C(=NNc2nc3ccccc3s2)c2ccccn2)cc1 0.259 µM, O=C1C=C(c2ccc(Cl)cc2)C(=O)N1Nc1ccccc1 6.51 µM, CCOC(=O)CC(=O)CSc1nc(-c2ccccc2)cc(-c2ccc(Cl)cc2)c1C#N 20.6 µM, C/C(=N\Nc1cccc(C(=O)O)c1)c1ccc2c(c1)Nc1ccccc1S2 8.2 µM, Cc1ccnc(NC(=O)C2CCN(S(=O)(=O)c3c(C)c(C)cc(C)c3C)CC2)c1 16.4 µM, CCOc1ccc(-c2cc(C(=O)N/N=C/c3ccc(O)cc3)c3ccccc3n2)cc1 18.4 µM, Cc1cc(N/N=C\c2ccc(Br)cc2)nc(-n2nc(C)cc2C)n1 8.2 µM, O=C1/C(=C\c2cccnc2)CN(Cc2ccccc2)C/C1=C\c1cccnc1 0.13 µM, Cc1ccc(S(=O)(=O)C2(S(=O)(=O)c3ccc(C)cc3)CCCC2)cc1 4.47 µM, O=C(/C(=C/c1cccc(Cl)c1)c1nc2ccccc2[nH]1)c1ccccc1 18.4 µM, O=c1oc2ccccc2cc1-c1cn(-c2ccccc2)c(=S)[nH]1 9.2 µM, O=C1c2cccc3c([N+](=O)[O-])ccc(c23)C(=O)N1CC1CCCO1 (centres undefined) 5.8 µM, CCN1CCC2(CC1)N=C(c1ccc(F)cc1)C(=S)N2C(=O)c1ccc(C)cc1 20.6 µM, Cc1c(/C=N\NC(=O)c2cc3ccccc3o2)c2ccccc2n1C 9.2 µM, CCCNC(=O)CSc1nc(Cc2ccccc2)nc2ccccc12 9.2 µM, CC(=O)Nc1ccc(NC(=O)c2sc3nc4c(c(-c5ccc(C)cc5)c3c2N)CCC4)cc1 20.6 µM
